Source: article PMC12136788
In all, about 5,800 sequences were measured (“enrichment r”: median about 0.68, highest 2% from about 11 on). Only a sample is shown.

T1: UNK ZnF1-6 (called full-length) (human, UniProt Q9C0B0 30-357)
T1 sequence: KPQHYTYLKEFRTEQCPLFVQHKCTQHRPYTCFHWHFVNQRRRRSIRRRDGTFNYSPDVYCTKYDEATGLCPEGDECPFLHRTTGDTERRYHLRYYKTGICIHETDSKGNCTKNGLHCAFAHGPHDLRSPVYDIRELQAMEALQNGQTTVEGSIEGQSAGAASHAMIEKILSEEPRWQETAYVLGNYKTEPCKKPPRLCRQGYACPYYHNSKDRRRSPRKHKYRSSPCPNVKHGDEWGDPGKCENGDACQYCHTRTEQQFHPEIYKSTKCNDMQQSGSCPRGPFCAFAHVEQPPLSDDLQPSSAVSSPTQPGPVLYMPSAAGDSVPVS

B1: chr22:36281679:36281692:-|3pUTR|ENSG00000100345|msi1_unk|total|mutant (ssRNA)
RNA: GGGAGUUCUACAGUCCGACGAUCUCUUGUGUCUACUCCCGGACUGGGCCCGAGGGUGGUUUACCUGCACCGUUGACUCAGUACCGUUUAAAAAUCUGCCACCUGCACAGGUAUUUUUGAAAGCAAAAUAAGGUUUUCUUUUUUCAACAGAGGAUUGAGCAUCA
B2: chr7:137227872:137228000:-|3pUTR|ENSG00000105894|msi1_unk|total|mutant (ssRNA)
RNA: GGGAGUUCUACAGUCCGACGAUCGGAACAUAAAAAGGACAUCAGCAAACAGGAUCAGUUAACUAUUGCAUUUAUAUGUACCGCCGGCUUUGUAUUCAAAAAUUAUCUACCGCUAAGUACACAAUAAGCAAAAACAAAAAGAAACAACAGAGGAUUGAGCAUCA
B3: ENSG00000165476:stop:overlap|stop_codon|ENSG00000165476|stop_codon|NA|stop_codon (ssRNA)
RNA: GGGAGUUCUACAGUCCGACGAUCAAGAGGUGCGGUACGGGUCACUAAAAUACAAAGUGAAGAAACGACCACAAGUGUAUUUUUAGUCAUCUACACGUCAAAUAUCCCAAGACAGAUUAUGCUAAAUACAUCGACUUCAUCUUCCAACAGAGGAUUGAGCAUCA
B4: ENSG00000138660:stop:overlap|stop_codon|ENSG00000138660|stop_codon|NA|stop_codon (ssRNA)
RNA: GGGAGUUCUACAGUCCGACGAUCCUGUAUUAGAACUGUCUGAUUCUGGCAUAAGGCAUUCUGACACAGAUCAACAGACUCGAUAGGGUAAAAUUGUGUGACCUUGUUUAUCAGUUAUGACCAAAUGUUAAAAACCAACUAGAACAACAGAGGAUUGAGCAUCA
B5: chr3:11557161:11557262:-|3pUTR|ENSG00000144560|msi1|total|mutant (ssRNA)
RNA: GGGAGUUCUACAGUCCGACGAUCCCUCUGACUUUAUACUGUUAUUACUGCAUUUAUUAUUUGCUAUAUUAACCGCUACUAACCCGAAAUCCGAUGAAGCAAGCAUGACAGACACAGCUGUGGAGGUCACAGCUGCUCCUUUUUCAACAGAGGAUUGAGCAUCA
B6: ENSG00000198589:be:win_7201|CDS|ENSG00000198589|bound_else_gene|NA|bound_elsewhere_windowed (ssRNA)
RNA: GGGAGUUCUACAGUCCGACGAUCGAGAGUGAAUUUGUUUCCUGCCAGCUUCACCAAUGGAUUGAUCUCAUUUUUGGCUAUAAACAGCAAGGACCAGAAGCUGUCCGAGCCCUCAAUGUGUUCUAUUACUUGACCUAUGAAGGACAACAGAGGAUUGAGCAUCA

The binders below were run against T1, UNK ZnF1-6 (called full-length) (assay: nsRBNS (natural sequence RNA bind-n-seq); RBNS binding buffer (assumed for nsRBNS): 25 mM Tris pH 7.5, 150 mM KCl, 3 mM MgCl2, 0.01% Triton X-100, 500 ug/ml BSA, 20 U/ml SUPERase-In, 4 C; UNK is unkempt and MSI1 is Musashi-1; names of the RNAs are library labels; protein concentration not given here; high values mean tight binding).
In the case of B1, the binding signal is reported as 0.546 enrichment R.
Work on B2 yielded a binding signal of 0.517 enrichment R.
Work on B3 yielded a binding signal of 0.648 enrichment R.
Work on B4 yielded a binding signal of 0.713 enrichment R.
For B5, the binding signal was 0.51 enrichment R.
B6 showed a binding signal of 0.478 enrichment R.
